Experimental data from PubChem BioAssay (NCATS).
Unmarked numbers belong to inactive results. Results filed as inconclusive are left out. A call without a number means that no potency is given here. Calls of active or inactive are those of the source. Calls follow the shape of the dose curve; as a rule, active = well fitted curve in the direction sought with a large enough effect; inconclusive = small, poorly fitted or top-dose-only effect, or another doubt; inactive = no such curve, though single readings can be large; an effect the other way counts as inactive or inconclusive.

How the values were obtained:
[1] = molecular target: Glutathione peroxidase 1 (Homo sapiens) (UniProt P07203); experiment: Primary qHTS Assay for Inhibitors of Recombinant Selenoprotein Glutathione Peroxidase 1 (GPX1) (AID 1845191); also: nearly all actives have a fitted effect of over 65% in size
Method in brief: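 NADPH consumption tracked by fluorescence at 340/450 nm between t=0 and t=15 min, room temperature. Final mix: 10 nM GPX1, 100 nM glutathione reductase, 1 mM GSH, 0.5 mM NADPH, 0.5 mM cumene hydroperoxide, 0.01% BSA; 30 min compound–enzyme preincubation.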

[2] = molecular target: Phospholipid hydroperoxide glutathione peroxidase GPX4 (Homo sapiens) (UniProt P36969); experiment: Primary qHTS Assay for Inhibitors of Recombinant Selenoprotein Glutathione Peroxidase 4 (GPX4) (AID 1845192); also: nearly all actives have a fitted effect of over 65% in size
Method in brief: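 NADPH consumption followed by fluorescence at 340/450 nm, t=0 and after 15 min at room temperature. Reaction started with cumene hydroperoxide (0.5 mM final) after 30 min compound–GPX4 preincubation; final 200 nM GPX4, 100 nM GR, 1 mM GSH, 0.5 mM NADPH.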

[3] = molecular target: Luciferin 4-monooxygenase (Photinus pyralis) (UniProt P08659); experiment: Primary firefly luciferase (FLuc) qHTS assay for identification of artifact compounds. (AID 1845220); also: nearly all actives have a fitted effect of over 60% in size; also: potency is read from the fitted curve at half-maximal effect
Method in brief: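 FLuc 10 nM; luciferin 10 uM; ATP 10 uM; Tris-acetate pH 7.6, Mg-acetate 10 mM; 15 min RT preincubation; 5 min reaction; luminescence.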

[4] = Primary fluorescence-based thiol-reactive (MSTI) qHTS assay for identification of artifact compounds. (AID 1845221); also: nearly all actives have a fitted effect of over 65% in size; also: potency is read from the fitted curve at half-maximal effect;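 as to activity change, negative = thiol reactive: series mostly up to about 54 µM; thiol-reactive compounds lower the probe fluorescence signal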
Method in brief: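 Compounds were incubated 1 h at room temperature in the dark with the MSTI probe (4 uM) in PBS pH 7.4, 2% DMSO. Signals were normalized between Acetyl-MSTI and MSTI.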

[5] = system: Nanoluciferase (engineered Oplophorus gracilirostris luciferase); experiment: Primary Nanoluciferase (NLuc) qHTS assay for identification of artifact compounds. (AID 1845222);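 also: NLuc secreted into diluted conditioned medium of S16 cells; series mostly up to about 54 µM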
Method in brief: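 NLuc from S16 cell medium (1:55) plus test compounds, 15 min, room temperature. Luminescence after Nano-Glo (1:100) addition, 5 min.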

[6] = Primary redox qHTS assay for identification of artifact compounds. (AID 1845223)
Method in brief: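 Redox-cycling detection via DTT (250 uM final) oxidation coupled to Amplex Red (25 uM)/HRP (250 mU/mL) in HBSS. 15 min preincubation plus 30 min after DTT, room temperature. Ex/Em 525/598 nm; 4-parameter Hill fit against DMSO and 10 uM DA3003.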

Sequence of Phospholipid hydroperoxide glutathione peroxidase GPX4 (Homo sapiens) (P36969 whole entry, looked up): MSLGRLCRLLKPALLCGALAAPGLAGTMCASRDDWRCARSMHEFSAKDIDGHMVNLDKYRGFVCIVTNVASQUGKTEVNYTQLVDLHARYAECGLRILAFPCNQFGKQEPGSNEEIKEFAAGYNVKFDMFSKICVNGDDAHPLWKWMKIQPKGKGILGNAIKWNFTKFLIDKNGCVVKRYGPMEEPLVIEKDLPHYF
Sequence of Glutathione peroxidase 1 (Homo sapiens) (P07203 whole entry, looked up): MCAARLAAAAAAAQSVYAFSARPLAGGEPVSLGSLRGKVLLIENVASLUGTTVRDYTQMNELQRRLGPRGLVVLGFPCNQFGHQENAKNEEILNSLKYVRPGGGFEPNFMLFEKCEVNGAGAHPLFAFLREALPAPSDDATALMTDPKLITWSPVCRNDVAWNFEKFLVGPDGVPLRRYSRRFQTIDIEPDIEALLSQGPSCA

COc1cc(N2CCOCC2)ccc1NC(=O)c1csc(-c2cccnc2)n1
Potency [1]: inactive
Potency [2]: inactive
Potency [3]: inactive
Potency [4]: 2.38 µM (active)
Potency [5]: inactive
Potency [6]: inactive

C=C1CCC[C@]2(C)CC/C(=C(/CO)C(=O)OC)C[C@@H]12
Potency [1]: inactive
Potency [2]: inactive
Potency [3]: inactive
Potency [4]: inactive
Potency [5]: inactive
Potency [6]: inactive

C=C1CC[C@@H](O)[C@]2(C)C[C@H]3OC(=O)C(=C)[C@H]3CC12 (some centres not stated)
Potency [1]: inactive
Potency [2]: inactive
Potency [3]: inactive
Potency [4]: inactive
Potency [5]: inactive
Potency [6]: inactive

Cn1nc(C(C)(C)C)cc1C(=O)N[C@@H](Cc1cccc(Cl)c1)C(=O)NCC#N
Potency [1]: inactive
Potency [2]: inactive
Potency [3]: inactive
Potency [4]: inactive
Potency [5]: inactive
Potency [6]: inactive

NC(=O)c1ccccc1Nc1ccnc(Nc2cccc(O)c2)n1
Potency [1]: inactive
Potency [2]: inactive
Potency [3]: inactive
Potency [4]: inactive
Potency [5]: inactive
Potency [6]: inactive

Nc1nc(OCc2cc(Br)cs2)c2[nH]cnc2n1
Potency [1]: inactive
Potency [2]: inactive
Potency [3]: inactive
Potency [4]: inactive
Potency [5]: inactive
Potency [6]: inactive

O=S(=O)(NCc1cccc2ccccc12)c1cc(Cl)c(Oc2cccc(N3CCNCC3)c2)s1
Potency [1]: inactive
Potency [2]: inactive
Potency [3]: inactive
Potency [4]: inactive
Potency [5]: inactive
Potency [6]: inactive

COc1ccc([C@H]2OC[C@H]3O[C@@H](O[C@H]4[C@@H]2NC[C@@H]4O)[C@H](O)[C@H]3O)cc1
Potency [1]: inactive
Potency [2]: inactive
Potency [3]: inactive
Potency [4]: inactive
Potency [5]: inactive
Potency [6]: inactive

C=C(C)C1CCC2(C(=O)O)CCC3(C)C(CCC4C5(C)C(C=O)C(O)C(C)(C)C5CCC43C)C12 (configuration not stated)
Potency [1]: inactive
Potency [2]: inactive
Potency [3]: inactive
Potency [4]: inactive
Potency [5]: inactive
Potency [6]: inactive

CCCC1(CCC)CCC2(CCN(CCCN(CC)CC)C2)CC1
Potency [1]: inactive
Potency [2]: inactive
Potency [3]: inactive
Potency [4]: inactive
Potency [5]: inactive
Potency [6]: inactive

C/C=C(\C)C(=O)O[C@H]1C=C(CO)C(=O)[C@H](OC(C)=O)[C@H]1C(C)C
Potency [1]: inactive
Potency [2]: inactive
Potency [3]: inactive
Potency [4]: inactive
Potency [5]: inactive
Potency [6]: inactive

COc1cc(O)cc(/C=C/c2cccc(O)c2)c1
Potency [1]: inactive
Potency [2]: inactive
Potency [3]: 10.7 µM (active)
Potency [4]: 18.9 µM (active)
Potency [5]: inactive
Potency [6]: inactive

CC(O)(C(=O)O)C1CCC2(C)C1CCC1(C)C2CCC2C3(C)CCC(O)C(C)(COC4OC(CO)C(O)C(O)C4O)C3CCC21C (configuration not stated)
Potency [1]: inactive
Potency [2]: inactive
Potency [3]: inactive
Potency [4]: inactive
Potency [5]: inactive
Potency [6]: inactive

COC1CC(O[C@H]2CC[C@]3(C)C4CC[C@]5(C)C(C6=CC(=O)OC6)=CCC56OC46CC[C@@H]3C2)OC(C)C1O[C@@H]1O[C@H](CO[C@@H]2O[C@H](CO)[C@@H](O)[C@H](O)[C@H]2O)[C@@H](O)[C@H](O)[C@H]1O (some centres not stated)
Potency [1]: inactive
Potency [2]: inactive
outcome [3]: inactive [at 11.6 µM]
activity change, negative = thiol reactive [4]: 101% [at 11.5 µM]
activity, negative = inhibition [5]: 0% [at 11.6 µM]
redox activity (% of DA3003) [6]: 3.85% [at 11.5 µM]

CNC(C)C(=O)NC(C(=O)N1CCCC1C(=O)Nc1snnc1-c1ccccc1)C1CCCCC1 (configuration not stated)
Potency [1]: inactive
Potency [2]: inactive
Potency [3]: inactive
Potency [4]: inactive
Potency [5]: inactive
Potency [6]: inactive

CNS(=O)(=O)c1ccccc1Nc1nc(Nc2ccc(N3CCN(C)CC3)cc2OC)ncc1Br
Potency [1]: inactive
Potency [2]: inactive
Potency [3]: inactive
Potency [4]: 2.67 µM (active)
Potency [5]: inactive
Potency [6]: inactive

CNc1cccc(CCOc2ccc3c(c2)CN(CC(F)(F)F)C(=O)[C@H](CC(=O)O)C3)n1
Potency [1]: inactive
Potency [2]: inactive
Potency [3]: inactive
Potency [4]: inactive
Potency [5]: inactive
Potency [6]: inactive

C=C1C(=O)O[C@@H]2/C=C(\C)CC/C=C(/C=O)[C@H](OC)[C@@H](OC(=O)C(C)C)[C@@H]12
Potency [1]: inactive
Potency [2]: inactive
Potency [3]: inactive
Potency [4]: inactive
Potency [5]: inactive
Potency [6]: inactive

CC(C)C[C@@H](N)C(=O)N[C@H]1C(=O)N[C@@H](CC(N)=O)C(=O)N[C@H]2C(=O)N[C@H]3C(=O)N[C@H](C(=O)N[C@H](C(=O)O)c4cc(O)cc(O)c4-c4cc3ccc4O)[C@H](O)c3ccc(c(Cl)c3)Oc3cc2cc(c3O[C@@H]2O[C@H](CO)[C@@H](O)[C@H](O)[C@H]2O[C@H]2C[C@](C)(N)[C@H](O)[C@H](C)O2)Oc2ccc(cc2Cl)[C@H]1O
Potency [1]: inactive
Potency [2]: inactive
Potency [3]: inactive
Potency [4]: inactive
Potency [5]: inactive
Potency [6]: inactive

Cc1ccccc1CN1CCn2c1nc1c(c2=O)CN(Cc2ccccc2)CC1
Potency [1]: inactive
Potency [2]: inactive
Potency [3]: inactive
Potency [4]: inactive
Potency [5]: inactive
Potency [6]: inactive

O=C(O)C1=CO[C@@H](O[C@@H]2O[C@H](CO)[C@@H](O)[C@H](O)[C@H]2O)[C@@H]2C(CO)=CC[C@H]12
Potency [1]: inactive
Potency [2]: inactive
Potency [3]: inactive
Potency [4]: inactive
Potency [5]: inactive
Potency [6]: inactive

COc1ccc(C[C@H]2COC(=O)[C@@H]2Cc2ccc(O[C@@H]3O[C@H](CO)[C@@H](O)[C@H](O)[C@H]3O)c(OC)c2)cc1OC
Potency [1]: inactive
Potency [2]: inactive
Potency [3]: inactive
Potency [4]: inactive
Potency [5]: inactive
Potency [6]: inactive
